For 17 sequences, sensor-assay potency score (higher = more potent) results are on record in the OligoGym collection.
Note: reference of the scale not given here.

One assay has as its target MUC4. Nature of the assay: pooled miR-30 sensor sort-seq; sequence = guide strand. Conditions: shRNA.
In turn, TTGAAGAATCCTGACAGCCTTC came in with a sensor-assay potency score (higher = more potent) of -0.37. For the sequence TTCACCATAGAACGTCTCGTAT, the sensor-assay potency score (higher = more potent) was -0.617. For the sequence TAGATGGAGAAGGACACACAGC, the sensor-assay potency score (higher = more potent) was -1.17. On the same count and under the same terms, the figure for TTGTCTGTGAAGTAGAGGGAAT is -1.17. Take TTGAAGGTGTAACTGACACCAT: the sensor-assay potency score (higher = more potent) worked out at 0.0208.

In another assay the target is MUDENG. The assay is described as above. As to conditions: shRNA.
TTGAATGACTCTAAAGGTGGAG displayed a sensor-assay potency score (higher = more potent) of 0.345.

Sequence TAATCTAAGTTCAAAGAGCAGT displayed a sensor-assay potency score (higher = more potent) of -0.489. TTATTGATGCGTGAACAGCTAT showed a sensor-assay potency score (higher = more potent) of -0.441.

With AAAAACTTGAACTGAATGCTGA, the sensor-assay potency score (higher = more potent) was -0.0187. Sequence TAGTTTTGTATTCCAAATGTGT gave a sensor-assay potency score (higher = more potent) of -0.698. Consider TAAGATCCTAAAATGAAGCTTT, for which the sensor-assay potency score (higher = more potent) was 0.347.

The sequence TTATTCTTAGTTGTACTTCTTC had a sensor-assay potency score (higher = more potent) of 0.0203. As to TTGAACTGAATGCTGATCTGCA, the sensor-assay potency score (higher = more potent) was 0.719.

The sequence TTCTTAGTTGTACTTCTTCCTC displayed a sensor-assay potency score (higher = more potent) of -1.23.

Turning to TTGGTGGGGAGACTCAAGCTGA, the sensor-assay potency score (higher = more potent) was -1.09. Same read-out and setting: the figure for TATCCTGAAGTGGAGATCCATT is -1.27. Consider TAACATTTGGCATGATTCCTTC, for which the sensor-assay potency score (higher = more potent) is -0.439.
